The values below come from PubChem BioAssay AID1850 (Southern Research Specialized Biocontainment Screening …, 2009).

By inhibition is commonly meant the change of the read-out against control, counted positive when it falls.

Screen size: about 310,000 compounds; about 1,000 (0.32%) were called active. The rule behind the calls is not given here. A selection follows. Potency and affinity values are given separately.

The nature of the assay: Inhibition of PhoP regulon, Salmonella typhi GFP reporter cells, confirmation, 4 h (AID 1850).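 Note: 0% = induced wells with vehicle and 100% = uninduced wells.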 The following applies: Salmonella Typhi PhoP-promoter GFP reporter, fluorescence, at 50 µM, stronger effect = higher value.
Turning to `COc1ccc(C2Cc3ccccc3C(=O)O2)cc1` (stereo not given), the inhibition is 7.74% (inactive).

Turning to `CSCCC(NC(N)=O)C(=O)NCc1cccc(Cl)c1` (stereo not given), the inhibition is 3.4% (inactive).

With `CN(C(=O)c1ccco1)c1nc(-c2ccccc2)cs1`, the inhibition was -0.59% (inactive).

On to `CN(C)C(=O)c1cn(-c2ccccc2)nc1-c1cc2ccccc2oc1=O`, for which the inhibition is -9.39% (inactive).

On to `CSC1=NC(C)(C)C=C(/C=C/c2ccc(Cl)cc2Cl)N1`, for which the inhibition is 4.11% (inactive).

Take `Clc1ccc(/C=C/c2nc3ccccc3[nH]2)c(Cl)c1`: the inhibition was 7.7% (inactive).

On to `CC(c1ccccc1)N1CC(C(=O)NC2CCCC2)CC1=O` (stereo not given), for which the inhibition is -13.4% (inactive).

For `CCOC(=O)CC1(NC(=O)C2CCC(=O)N(Cc3ccccc3F)C2)CCCCC1` (stereo not given), the inhibition is -14.3% (inactive).

Regarding `CN(C)CCCN(C(=O)c1ccco1)c1nc2c(F)cc(F)cc2s1`, the inhibition was 1.38% (inactive).

On to `CCn1cc(C(=O)O)c(=O)c2cc(F)c(N3CCN(C(=S)NC(=O)c4ccccc4Cl)CC3)cc21`, for which the inhibition was 11.6% (inactive).

On to `CCn1cc(C(=O)O)c(=O)c2cc(F)c(N3CCN(C(=S)NC(=O)c4ccccc4Br)CC3)cc21`, for which the inhibition was -18.1% (inactive).

On to `Cc1cc(S(=O)(=O)Nc2ccc(C(=O)N3CCN(c4ccccc4O)CC3)cc2)ccc1F`, for which the inhibition is -8.67% (inactive).

In the case of `COc1ccc(Cn2cc(F)c(=O)n(C)c2=O)cc1[N+](=O)[O-]`, the inhibition is 4.35% (inactive).

For `Cc1ccc(S(=O)(=O)N2CCCC(C(=O)NCC3COCCO3)C2)cc1` (stereo not given), the inhibition was -3.93% (inactive).

On to `O=C(N/N=C/c1cccc([N+](=O)[O-])c1)C1COc2ccccc2O1` (stereo not given), for which the inhibition is -0.57% (inactive).

In the case of `COc1cc([N+](=O)[O-])cc(/C=N\NC(=O)C2COc3ccccc3O2)c1O` (stereo not given), the inhibition is 16.3% (inactive).

In the case of `O=C(N/N=C\c1ccc(O)c([N+](=O)[O-])c1)C1COc2ccccc2O1` (stereo not given), the inhibition was 1.19% (inactive).

In the case of `O=C(N/N=C\c1ccc(-c2ccccc2[N+](=O)[O-])o1)C1COc2ccccc2O1` (stereo not given), the inhibition is 6.46% (inactive).

As for `CCOC(=O)C1(Cc2ccccc2C(F)(F)F)CCN(Cc2ccon2)CC1`, the inhibition is -14.2% (inactive).

Turning to `O=C(Cn1cnc(S(=O)(=O)N2CCCC2)c1)Nc1cccc(Br)c1`, the inhibition was -2.76% (inactive).

For `O=C(Nn1cnnc1)c1ccccc1-c1ccccc1`, the inhibition was 9.02% (inactive).

Consider `COc1cccc(-c2ccc3nnc(SCC(=O)N4CCCC4)n3n2)c1`, for which the inhibition is 1.13% (inactive).

Turning to `CCN1C(=O)NC(c2ccc(Cl)cc2)C2=C1CCCC2=O` (stereo not given), the inhibition was -16.4% (inactive).

As to `OCCN1CCN(CC(O)COC(c2ccc(F)cc2)c2ccc(F)cc2)CC1` (stereo not given), the inhibition is -5.69% (inactive).

In the case of `O=C(CN1CCCC1)N1CCCC(c2ccc(F)cc2)c2ccc(F)cc21` (stereo not given), the inhibition was -12.7% (inactive).
